# From PubChem BioAssay (Tox21)
# Records with an inconclusive call do not appear. Where a call stands in place of a potency, no number is given. Values without a mark were called inactive. Calls of active or inactive are those of the source. Unless noted, the call rests on the fitted dose curve.
# Tests used:
# [1] = qHTS assay to identify small molecule agonists of the vitamin D receptor (VDR) signaling pathway - cell viability counter screen (AID 743224; active means well fitted curve in the direction sought with a large enough effect in the repeat runs; an effect the other way counts as inactive or inconclusive; further: series mostly up to about 63 µM; nearly all actives have a fitted effect of over 50% in size)
# Procedure, shortened: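 VDR-bla cell line, quantitative HTS format; 16 h compound incubation (37C, 5% CO2); ATP-based CellTiter-Glo luminescence measured in the reporter assay wells.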
# [2] = qHTS assay to identify small molecule agonists of the NFkB signaling pathway - cell viability counter screen (AID 1159515); further: series mostly up to about 61 µM; nearly all actives have a fitted effect of over 55% in size
# Procedure, shortened: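 Viability in NFkB-bla ME-180 cells was measured by CellTiter-Glo luminescence, 30 min room temperature, in wells already treated 5 hr with compounds and read for reporter FRET.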
# [3] = qHTS assay to identify small molecule agonists of the endoplasmic reticulum stress response signaling pathway - cell viability counter screen (AID 1159517);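 further: HeLa cells carrying an ER stress response element beta-lactamase reporter; series mostly up to about 61 µM; nearly all actives have a fitted effect of over 50% in size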
# Procedure, shortened: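 CellTiter-Glo was added to wells already read for beta-lactamase FRET, and luminescence was recorded 30 min later. Cells: ESRE-bla HeLa, 1,500 per well, compound exposure 5 hr at 37 C.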
# [4] = qHTS assay to identify small molecule antagonists of the retinoid-related orphan receptor gamma (ROR-gamma) signaling pathway - cell viability counter screen (AID 1159520; active means well fitted curve in the direction sought with a large enough effect in the repeat runs; an effect the other way counts as inactive or inconclusive; further: nearly all actives have a fitted effect of over 50% in size)
# Procedure, shortened: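 Tet-on ROR gamma CHO cells (1,000/well) were plated 4 hr, given compounds in DMSO for 2 hr at 37 C, then induced with 1 uM final doxycycline for 16 hr. Viability was read as ATP by CellTiter-Glo luminescence after 30 min.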
# [5] = qHTS assay to identify small molecule agonists of the AP-1 signaling pathway - cell viability counter screen (AID 1159525); further: nearly all actives have a fitted effect of over 55% in size
# Procedure, shortened: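 ME-180 AP-1-bla, 2500 cells/well, Opti-MEM + 0.5% dialyzed FBS; overnight 37 °C; cpd 15-pt titration, 5 h 37 °C; CellTiter-Glo 30 min RT; luminescence read; normalised to TOAB and DMSO controls.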
# [6] = biological target: Retinoic acid receptor RXR-alpha (Homo sapiens) (UniProt P19793); assay: qHTS assay to identify small molecule agonists of the RXR signaling pathway (AID 1159527); further: nearly all actives have a fitted effect of over 35% in size
# Retinoic acid receptor RXR-alpha (Homo sapiens), sequence (P19793 whole entry, looked up): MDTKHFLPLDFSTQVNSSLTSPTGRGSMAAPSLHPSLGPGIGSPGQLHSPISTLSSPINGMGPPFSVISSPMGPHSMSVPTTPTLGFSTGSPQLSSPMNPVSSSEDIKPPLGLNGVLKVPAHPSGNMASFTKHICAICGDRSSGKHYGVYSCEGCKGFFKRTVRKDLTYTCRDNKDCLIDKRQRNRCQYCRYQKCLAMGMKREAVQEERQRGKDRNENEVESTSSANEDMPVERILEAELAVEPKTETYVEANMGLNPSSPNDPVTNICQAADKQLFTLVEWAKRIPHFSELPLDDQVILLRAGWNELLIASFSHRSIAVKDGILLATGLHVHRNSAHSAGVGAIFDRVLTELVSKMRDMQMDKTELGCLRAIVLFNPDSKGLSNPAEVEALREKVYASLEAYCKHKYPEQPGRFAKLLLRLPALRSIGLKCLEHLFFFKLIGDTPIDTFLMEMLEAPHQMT
# Procedure, shortened: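 GeneBLAzer RXR-alpha-UAS-bla HEK 293T cells in 2% charcoal-stripped FBS medium were exposed to compounds for 16 hr at 37 C in agonist mode. Beta-lactamase reporter read as 460/530 nm FRET ratio after 2 hr substrate loading.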
# [7] = biological target: Nuclear receptor ROR-gamma (Homo sapiens) (UniProt P51449); assay: qHTS assay to identify small molecule antagonists of the retinoid-related orphan receptor gamma (ROR-gamma) signaling pathway (AID 1159521; active means well fitted curve in the direction sought with a large enough effect in the repeat runs; an effect the other way counts as inactive or inconclusive; further: nearly all actives have a fitted effect of over 50% in size; further: potency means the concentration at half of the fitted maximal effect)
# Procedure, shortened: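 Tet-on ROR-gamma CHO cells with ROR response element-luciferase reporter; compounds added 2 hr before 1 uM doxycycline induction, then 16 hr at 37 C. Antagonism scored as decreased ONE-Glo luminescence.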
# [8] = qHTS assay to identify small molecule antagonists of the vitamin D receptor (VDR) signaling pathway - cell viability counter screen (AID 743225; active means well fitted curve in the direction sought with a large enough effect in the repeat runs; an effect the other way counts as inactive or inconclusive; further: nearly all actives have a fitted effect of over 50% in size)
# Procedure, shortened: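 VDR-UAS-bla HEK 293T cells were plated and incubated 4 h at 37C, then dosed with compound plus 3 nM (final) 1-alpha,25-dihydroxyvitamin D3 for 16 h. After the 2 h beta-lactamase read, viability in the same wells was read as CellTiter-Glo luminescence after 30 min at room temperature.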
# [9] = qHTS assay to identify small molecule agonists of the AP-1 signaling pathway (AID 1159526)
# [10] = qHTS assay to identify small molecule agonists of the endoplasmic reticulum stress response signaling pathway (AID 1159516; active means well fitted activation curve with a large enough effect in the signal ratio in the repeat runs, not every such curve was filed as active; the % refers to the signal ratio)
# Procedure, shortened: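 ER stress element reporter (bla) in HeLa. 1,500 cells/well, overnight attachment; 5 hr compound; 2 hr RT substrate; dual-emission fluorescence.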
SMILES,Potency [1],Potency [2],outcome [3],"activity, negative = cytotoxicity [4]","viability change, negative = cytotoxic [5]",activation [6],Potency [4],Potency [7],Potency [5],Potency [6],Potency [8],Potency [9],Potency [10]
CCCCCCCCCCCCCCCCCBr,inactive,inactive,inactive,2.1% [at 19 µM],0.953% [at 15.8 µM],-0.344% [at 15.8 µM],–,–,–,–,–,–,–
CN1CCC[C@@H]1c1cccnc1,inactive,inactive,inactive,–,–,–,inactive,inactive,inactive,inactive,–,–,–
Cc1c(Cn2ccnc2)c2ccccc2n1CCC(=O)O,inactive,inactive,inactive,–,–,–,inactive,inactive,inactive,inactive,inactive,–,–
c1ccc(-c2nc[nH]c2-c2ccccc2)cc1,inactive,inactive,inactive,–,–,–,inactive,–,inactive,–,inactive,inactive,–
CCCCC(CC)COCCCN (stereo not given),inactive,inactive,inactive,–,–,–,inactive,–,inactive,–,inactive,–,–
C#CCOC(=O)[C@@H](C)Oc1ccc(Oc2ncc(Cl)cc2F)cc1,inactive,inactive,inactive,–,–,–,inactive,inactive,inactive,inactive,inactive,inactive,–
CCCCCCCCCCCCCCCBr,inactive,inactive,inactive,–,–,–,inactive,–,inactive,inactive,inactive,–,inactive
CC(C)=CCCC(C)CC=O (stereo not given),inactive,inactive,inactive,–,–,–,inactive,–,inactive,–,–,inactive,–
CC(C)(C)C1CCCCC1O (stereo not given),inactive,inactive,inactive,–,–,–,inactive,inactive,inactive,inactive,inactive,–,–
CC(C)(Oc1ccc(Cl)cc1)C(=O)OCCCOC(=O)C(C)(C)Oc1ccc(Cl)cc1,inactive,inactive,inactive,–,–,–,inactive,inactive,inactive,–,inactive,inactive,–
CC(=O)OC/C=C/c1ccccc1,inactive,inactive,inactive,–,–,–,inactive,inactive,inactive,inactive,–,inactive,–
CC(=O)CC(=O)c1ccccc1,inactive,inactive,inactive,–,–,–,inactive,6.9 µM (active),inactive,–,inactive,–,–
Cc1ccc(C)o1,–,inactive,inactive,–,–,–,inactive,inactive,inactive,–,inactive,inactive,–
CC1CCc2cc(F)cc3c(=O)c(C(=O)O)cn1c23 (stereo not given),–,inactive,inactive,–,–,–,inactive,inactive,inactive,–,–,–,–
CC(=O)[C@@]1(O)CC[C@H]2[C@@H]3C[C@H](C)C4=CC(=O)CC[C@]4(C)[C@H]3CC[C@@]21C,inactive,inactive,inactive,–,–,–,inactive,inactive,inactive,inactive,inactive,–,–
CN1CCC(=C2c3ccccc3C=Cc3ccccc32)CC1,inactive,inactive,inactive,–,–,–,inactive,–,inactive,inactive,inactive,–,inactive

SMILES,Potency [1],Potency [2],outcome [3],"activity, negative = cytotoxicity [4]","viability change, negative = cytotoxic [5]",activation [6],Potency [4],Potency [7],Potency [5],Potency [6],Potency [8],Potency [9],Potency [10]
CCN(CC)C(C)CN1c2ccccc2Sc2ccccc21 (stereo not given),–,inactive,inactive,–,–,–,inactive,–,inactive,inactive,inactive,–,–
O=C(NN1CCCC1)NS(=O)(=O)c1ccc(Cl)cc1,inactive,inactive,inactive,–,–,–,inactive,inactive,inactive,inactive,inactive,inactive,–
CN(C)C/C=C(/c1ccc(Br)cc1)c1cccnc1,inactive,inactive,inactive,–,–,–,inactive,–,inactive,inactive,inactive,inactive,–
CCCCCCCC/C=C\CCCCCCCC(N)=O,inactive,inactive,inactive,–,–,–,inactive,inactive,inactive,inactive,inactive,–,–
CC(=O)OCCc1ccccc1,inactive,inactive,inactive,–,–,–,inactive,inactive,inactive,–,–,inactive,–
SC1CCCC1,inactive,inactive,inactive,–,–,–,inactive,inactive,inactive,–,–,inactive,–
CC1(C)[C@H]2CC[C@]1(C)[C@H](O)C2,inactive,inactive,inactive,–,–,–,inactive,inactive,inactive,–,inactive,inactive,–
CC[C@]12CCCN3CCc4c(n(c5ccccc45)C(=O)C1)[C@@H]32,inactive,inactive,inactive,–,–,–,inactive,inactive,inactive,inactive,inactive,–,–
Cc1cccc(C(C)(C)C)c1O,–,inactive,inactive,–,–,–,inactive,inactive,inactive,inactive,inactive,–,–
CC(O)C1CCCCC1 (stereo not given),inactive,–,inactive,–,–,–,inactive,inactive,inactive,–,–,inactive,inactive
C=C(C)C(=O)OCCOc1ccccc1,–,–,inactive,–,–,–,inactive,inactive,inactive,inactive,inactive,–,–
C[C@H](CCC(=O)O)[C@H]1CC[C@H]2[C@@H]3[C@H](O)C[C@@H]4C[C@H](O)CC[C@]4(C)[C@H]3CC[C@]12C,inactive,–,inactive,–,–,–,inactive,–,inactive,–,–,inactive,inactive
S=C(S)NCCNC(=S)S,–,–,inactive,–,–,–,inactive,inactive,inactive,inactive,–,–,inactive
O=C=NC1CCC(CC2CCC(N=C=O)CC2)CC1 (stereo not given),inactive,–,inactive,–,–,–,inactive,inactive,inactive,–,inactive,inactive,inactive
CC(=O)N(O)CCCCCNC(=O)CCC(=O)N(O)CCCCCNC(=O)CCC(=O)N(O)CCCCCN,inactive,–,inactive,–,–,–,inactive,inactive,inactive,inactive,–,–,inactive
Cc1cc(CC(=O)O)c(C)n1-c1ccc(Cl)cc1,inactive,–,inactive,–,–,–,inactive,inactive,inactive,–,inactive,–,–
